{"source": "PubChem BioAssay (NCI)", "system": "MDA-MB-468 breast", "test": "NCI-60 one-dose screen, 48 h (100 = growth as untreated, 0 = no growth, -100 = all killed)", "conditions": "10 µM unless noted", "note": "Several values for one entry are separate records, joined by “and”; a condition that tells them apart may be missing. Equal entries are not always repeated. The panel holds about 83,000 compounds, 20% with a hit somewhere; the sample as a whole holds those more often.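 Note: values are percent growth. 100 is the growth of untreated cells, values between 100 and 0 indicate rising inhibition; between -100 and 0 indicates cell death.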 Unmarked numbers belong to inactive results. Activity calls are given as the source filed them. The calls were made as follows: active = growth percent below 10; inactive = the rest.", "data": [{"smiles": "CCc1ccc(Oc2c(-c3ccc(OCc4ccc(Cl)cc4)cc3O)nn(C)c2C(F)(F)F)cc1", "values": [{"measurement": "growth", "value": "-11.1% (active)"}]}, {"smiles": "O=C(NCCNC(=O)c1cc(S(=O)(=O)NCCc2ccccc2)c(O)c(O)c1O)c1cc(S(=O)(=O)NCCc2ccccc2)c(O)c(O)c1O", "values": [{"measurement": "growth", "value": 83.2, "unit": "%"}]}, {"smiles": "O=C1c2c(c(=O)[nH]c3ccccc23)CCN1Cc1ccccc1", "values": [{"measurement": "growth", "value": 101, "unit": "%"}]}, {"smiles": "CCCCn1c(=O)[nH]c(N)c(C(c2ccc(F)cc2)c2c(N)[nH]c(=O)n(CCCC)c2=O)c1=O", "values": [{"measurement": "growth", "value": 51.2, "unit": "%"}]}, {"smiles": "COc1ccc(NC(=O)Nc2ccc(Nc3nc(C)cc(Nc4ccc(C)cc4)n3)cc2)cc1", "values": [{"measurement": "growth", "value": "-68.9% (active)"}]}, {"smiles": "O=C(CC(NC(=O)OCc1ccccc1)C(=O)OCc1ccccc1)OCc1ccccc1", "note": "(centres undefined)", "values": [{"measurement": "growth", "value": 112, "unit": "%"}]}, {"smiles": "O=C(Nc1cccc(Br)c1)Oc1ccc(Cl)c2cccnc12", "values": [{"measurement": "growth", "value": "-9.1% [100 µM] (active)"}]}, {"smiles": "COc1ccc(-c2cc(C(=O)N3N=C(c4ccc(N)cc4)CC3c3ccccc3)c3ccccc3n2)cc1", "note": "(centres undefined)", "values": [{"measurement": "growth", "value": 29.3, "unit": "%"}]}, {"smiles": "CCOc1ccc(NC(=S)N2CCC(CCCC3CCN(C(=S)Nc4ccc(OCC)cc4)CC3)CC2)cc1", "values": [{"measurement": "growth", "value": 58.7, "unit": "%"}]}, {"smiles": "COc1ccc(-c2cc(NC(=O)Nc3ccc(O)cc3)no2)cc1", "values": [{"measurement": "growth", "value": 80.5, "unit": "%"}]}, {"smiles": "COc1ccc(OC)c(Nc2nnc(-c3cc(OC)c(OC)c(OC)c3)o2)c1", "values": [{"measurement": "growth", "value": 92, "unit": "%"}]}, {"smiles": "CC(C)CCSc1nc(-c2ccc(F)cc2)c(C#N)c(N2CCCCC2)n1", "values": [{"measurement": "growth", "value": 104, "unit": "%"}]}, {"smiles": "Cc1cc(N2CCCCC2)nc(NC2CCCC(Nc3ccnc4cc(Cl)ccc34)C2)n1", "note": "(centres undefined)", "values": [{"measurement": "growth", "value": "-77.6% (active)"}]}, {"smiles": "C#CCOc1cccc(Nc2ncnc3ccc(NC(=O)CCl)cc23)c1", "values": [{"measurement": "growth", "value": "-54% (active)"}]}, {"smiles": "CSC1=NC(=Nc2c(C)cccc2C)C2(CCC(C(C)(C)C)CC2)N1c1ccc(Cl)cc1", "note": "(centres undefined)", "values": [{"measurement": "growth", "value": 38.3, "unit": "%"}]}, {"smiles": "Cc1nn(-c2ccc(Cl)cc2)c2ncnc(N/N=C/c3cccc([N+](=O)[O-])c3)c12", "values": [{"measurement": "growth", "value": 117, "unit": "%"}]}, {"smiles": "COc1cc(/C=C\\c2cc(OC)c(OC)c(OC)c2)cc(N)c1OC", "values": [{"measurement": "growth", "value": 58.4, "unit": "%"}]}, {"smiles": "CCOC(=O)C1OC1(c1ccccc1)c1ccccc1", "note": "(centres undefined)", "values": [{"measurement": "growth", "value": 104, "unit": "%"}]}, {"smiles": "O=C1/C=C/[C@@H](O)[C@@H]2C[C@@H](O)C[C@H]2/C=C/CCC[C@H]([C@@H](O)CO)O1", "values": [{"measurement": "growth", "value": "-5.34% (active)"}]}, {"smiles": "COc1cc2c(cc1-c1c(C)noc1C)ncc1nc(C3CCC(F)(F)CC3)n([C@H](C)COC(F)F)c12", "values": [{"measurement": "growth", "value": 33.6, "unit": "%"}]}, {"smiles": "Cc1cnc(Nc2ccc(OCCN3CCCC3)cc2)nc1NCc1ccco1", "values": [{"measurement": "growth", "value": 80.8, "unit": "%"}]}, {"smiles": "CCOC(=O)C1=C(C(=O)c2ccc(Br)cc2)C(c2ccc(Br)cc2)NC(=S)N1", "note": "(centres undefined)", "values": [{"measurement": "growth", "value": 103, "unit": "%"}]}, {"smiles": "CCN(CC)CCCC(C)Nc1cnc(C(=O)Nc2cc(F)cc3cccnc23)cn1", "note": "(centres undefined)", "values": [{"measurement": "growth", "value": "6.24% (active) and -66.3% (active)"}]}, {"smiles": "CC1=C(C)C(=O)C(Nc2ccccc2)=C(Cl)C1=O", "values": [{"measurement": "growth", "value": "-76% (active)"}]}, {"smiles": "NC(=O)c1cccc(-n2ccc3cc(NC(=O)Nc4ccc(Cl)c(C(F)(F)F)c4)ccc32)n1", "values": [{"measurement": "growth", "value": 47, "unit": "%"}]}, {"smiles": "CN1Cn2c(ccc2C(F)(F)F)C(=O)CS1(=O)=O", "values": [{"measurement": "growth", "value": 115, "unit": "%"}]}, {"smiles": "NC(=O)[C@@H]1Cc2ccccc2CN1C(=O)c1ccc2c(c1)Cc1ccccc1-2", "values": [{"measurement": "growth", "value": 71.4, "unit": "%"}]}, {"smiles": "COc1cc2c(c(OC)c1OC)CCC(c1cccc(NC(=O)c3cccc(Cl)c3)c1)O2", "note": "(centres undefined)", "values": [{"measurement": "growth", "value": 60.2, "unit": "%"}]}, {"smiles": "CSc1nc(-c2cccc(NC(=O)CCl)c2)c(C#N)c(=O)n1C", "values": [{"measurement": "growth", "value": "-4.77% (active)"}]}, {"smiles": "Fc1ccc2[nH]cc(-c3nc(-c4c[nH]c5c(Cl)nccc45)cs3)c2c1", "values": [{"measurement": "growth", "value": "9.87% (active)"}]}, {"smiles": "O=C1C2=C(C(=O)c3ccccc31)C(O)(S(=O)(=O)O)C(O)(S(=O)(=O)O)C1N=CC=CC21", "note": "(centres undefined)", "values": [{"measurement": "growth", "value": 18.4, "unit": "%"}]}, {"smiles": "COC(=O)C(C)NC1=C(Cl)C(=O)C(NC(C)C(=O)OC)=C(Cl)C1=O", "note": "(centres undefined)", "values": [{"measurement": "growth", "value": 63.6, "unit": "%"}]}, {"smiles": "NC(=S)n1c(=O)n(-c2cccc(C(F)(F)F)c2)c(=O)c2cc(-c3ccc(F)cc3F)ccc21", "values": [{"measurement": "growth", "value": "1.23% (active)"}]}, {"smiles": "COc1ccc(-c2n[nH]nc2-c2csc3ccccc23)cc1OC", "values": [{"measurement": "growth", "value": 21.1, "unit": "%"}]}, {"smiles": "CCNCc1ccc(O)c2ncccc12", "values": [{"measurement": "growth", "value": 54.6, "unit": "%"}]}, {"smiles": "O=C(Nc1cccc(Cl)c1)Nc1nc2cc([N+](=O)[O-])ccc2o1", "values": [{"measurement": "growth", "value": 53.4, "unit": "%"}]}, {"smiles": "N/C(=N\\C(N)=N\\c1nc2ccccc2s1)c1ccc(C(F)(F)F)cc1", "values": [{"measurement": "growth", "value": 107, "unit": "%"}]}, {"smiles": "COC(=O)CCc1c(/C=C2\\N=C(c3ccc[nH]3)C=C2OC)[nH]c(C)c1C(=O)OCc1ccccc1", "values": [{"measurement": "growth", "value": 28.5, "unit": "%"}]}, {"smiles": "CCOC(=O)c1cnc2c(C)cc(C)cc2c1NCCCN(C)C", "values": [{"measurement": "growth", "value": 16.5, "unit": "%"}]}, {"smiles": "CCCCCCCCCCCC(=O)NCCC[N+](C)(C)CC(=O)[O-]", "values": [{"measurement": "growth", "value": 86.9, "unit": "%"}]}, {"smiles": "CNC(=O)c1cc(Cn2nc(C)c(NC(=O)Nc3ccc(Cl)c(C(F)(F)F)c3)c2C)ccn1", "values": [{"measurement": "growth", "value": 97.5, "unit": "%"}]}, {"smiles": "COC(=O)c1cnc2c(c1)Oc1ccccc1-c1ccnn1-2", "values": [{"measurement": "growth", "value": 101, "unit": "%"}]}, {"smiles": "Cn1ncc2c(Sc3ccc(Cl)cc3)ncnc21", "values": [{"measurement": "growth", "value": 92.2, "unit": "%"}]}, {"smiles": "Cc1nc2ccc(-n3ncc(C(=O)c4cc5ccccc5[nH]4)c3N)cc2[nH]1", "values": [{"measurement": "growth", "value": 68.2, "unit": "%"}]}, {"smiles": "Cc1cc2nc3c4cc(Cl)ccc4n(CC(=O)NCCN(C)C)c3nc2cc1C", "values": [{"measurement": "growth", "value": 60.6, "unit": "%"}]}, {"smiles": "CC1(C)NCCC[C@]2(C)[C@H]3C=CC4=C5C[C@](C)(CO)CC[C@]5(C)CC[C@@]4(C)[C@]3(C)CC[C@@H]12", "values": [{"measurement": "growth", "value": "-79.5% [100 µM] (active)"}]}, {"smiles": "CN1C(=O)N(C)C2Nn3c(s/c(=C\\c4ccc(C(F)(F)F)cc4)c3=O)=NC21", "note": "(centres undefined)", "values": [{"measurement": "growth", "value": 98.5, "unit": "%"}]}, {"smiles": "COC(=O)[C@]1(CCSC)N[C@H](c2cn(-c3ccccc3)nc2C)[C@@H]2C(=O)N(c3ccccc3)C(=O)[C@@H]21", "values": [{"measurement": "growth", "value": 108, "unit": "%"}]}, {"smiles": "Nc1nc(N)c2cc(CNc3ccc(Cl)c(Cl)c3)ccc2n1", "values": [{"measurement": "growth", "value": "-75.3% (active)"}]}, {"smiles": "O=C(N/N=C\\c1ccc(Cl)cc1Cl)c1ccncc1", "values": [{"measurement": "growth", "value": 110, "unit": "%"}]}, {"smiles": "COc1cc(OC)c2c(c1Cl)O[C@]1(C2=O)C(OCc2ccccc2)=CC(=O)C[C@H]1C", "values": [{"measurement": "growth", "value": "-4.52% (active)"}]}, {"smiles": "CCCCCCCC/C=C/CCCCCCCC1=NC(C)(C)CN1CCO", "values": [{"measurement": "growth", "value": "-64.5% (active)"}]}, {"smiles": "CCN(CC)CC(C)(C)C(=O)/C=C/c1ccccc1", "values": [{"measurement": "growth", "value": "-15.2% (active)"}]}, {"smiles": "Cc1ccc(NC(=O)c2sc3nc4c(cc3c2N)C(=O)CCC4)cc1Cl", "values": [{"measurement": "growth", "value": 105, "unit": "%"}]}, {"smiles": "COc1ccc(/C(C)=C(\\c2ccc(OCCN3CCOCC3)cc2)c2ccc(OC(=O)C3CCCCC3)cc2)cc1", "values": [{"measurement": "growth", "value": 116, "unit": "%"}]}, {"smiles": "Oc1ccc2ccccc2c1N=Nc1ccccn1", "values": [{"measurement": "growth", "value": "-28.6% (active)"}]}, {"smiles": "CC(C)CC1NC(C)(C)CO1", "note": "(centres undefined)", "values": [{"measurement": "growth", "value": 108, "unit": "%"}]}, {"smiles": "Cc1ccc(Nc2cc(Cl)c([N+](=O)[O-])cc2[N+](=O)[O-])cc1", "values": [{"measurement": "growth", "value": "-65.8% (active)"}]}, {"smiles": "c1ccc(/C(=N\\N=C(/c2ccccc2)c2cccs2)c2cccs2)cc1", "values": [{"measurement": "growth", "value": 105, "unit": "%"}]}, {"smiles": "Nc1ccc(CC[C@H]2CCC/C=C/[C@@H]3C[C@H](O)C[C@H]3[C@H](O)/C=C/C(=O)O2)cc1", "values": [{"measurement": "growth", "value": "-27.3% (active)"}]}, {"smiles": "O=C(NCCN1CCCC1)n1cc(-c2ccncc2)c(-c2cc(O)cc(Cl)c2)n1", "values": [{"measurement": "growth", "value": 75.8, "unit": "%"}]}, {"smiles": "Cc1ccc(C(=O)c2ccccc2)c(C)c1", "values": [{"measurement": "growth", "value": 111, "unit": "%"}]}, {"smiles": "CC1(C)OC2OC3C(CN)OC(c4ccccc4)OC3C2O1", "note": "(centres undefined)", "values": [{"measurement": "growth", "value": 116, "unit": "%"}]}, {"smiles": "NS(=O)(=O)c1ccc(Cn2c(SCC(=O)N/N=C/c3ccccc3O)nc3ccccc3c2=O)cc1", "values": [{"measurement": "growth", "value": 52, "unit": "%"}]}]}
